Bioassay records (PubChem)
Hits are enriched below; roughly 0.82% of the tested compounds scored in any of these assays.
FadD28 FP inh: inhibitors of FadD28 bisubstrate probe binding, primary screen, biochemical, fluorescence polarization, single point. 0.22% of 360,000 active. AID 588549, 2011. inhibition, % at 12.5 µM; in the data active = inhibition above about 8.5%, passing the limit was not always enough
UGM FP inh: M. tuberculosis UGM enzyme inhibitors, primary screen, biochemical, fluorescence polarization, single point; UDP-galactopyranose mutase (Mycobacterium tuberculosis (strain ATCC 25618 / H37Rv)), …; purified UGM, fluorescence polarization probe displacement; inhibition, % at 10 µM; 0.06% of 320,000 active; AID 504406, 2011; in the data active = inhibition above about 10%, passing the limit was not always enough
Target sequence (P9WIQ1 whole entry, looked up): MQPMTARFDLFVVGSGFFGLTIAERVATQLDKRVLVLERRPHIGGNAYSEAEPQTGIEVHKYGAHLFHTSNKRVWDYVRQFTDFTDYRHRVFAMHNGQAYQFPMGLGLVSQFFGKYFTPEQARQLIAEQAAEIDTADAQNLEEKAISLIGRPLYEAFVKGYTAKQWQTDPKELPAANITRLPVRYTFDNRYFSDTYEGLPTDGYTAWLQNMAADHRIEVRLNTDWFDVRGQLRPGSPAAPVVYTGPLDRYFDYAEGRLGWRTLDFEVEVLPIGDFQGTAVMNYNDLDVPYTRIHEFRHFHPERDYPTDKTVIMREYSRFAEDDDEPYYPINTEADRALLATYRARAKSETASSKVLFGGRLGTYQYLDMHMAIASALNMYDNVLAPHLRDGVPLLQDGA
RecA splice inh: Mtb RecA intein splicing inhibitors, primary screen, biochemical, fluorescence, HTS; cell-free RecA intein splicing; inhibition, % (test concentration not listed); 0.75% of 290,000 active; AID 2221, 2009; in the data active = inhibition above about 30%;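 note: 0% = vehicle wells and 100% = reference inhibitor control wells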
Rv3671c protease: Rv3671c serine protease inhibitors, primary screen, biochemical, fluorescence polarization, M. tuberculosis H37Rv; P9WHR9; inhibition, % at 5.96 µM; 0.048% of 320,000 active; in the data active = inhibition above about 38%;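 note: extracellular domain of Rv3671c used as enzyme; 0% = enzyme with DMSO and 100% = no enzyme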
Mtb BioA inh: M. tuberculosis BioA enzyme inhibitors, primary screen, biochemical, plate reader, single point, HTS; purified M. tuberculosis BioA enzyme; inhibition, % at 9.99 µM; 0.096% of 360,000 active; AID 602481, 2012; in the data active = inhibition above about 40%
Y pestis TopoI: Yersinia pestis topoisomerase I inhibitors, primary screen, biochemical, cleavage product accumulation, plate reader, single point. DNA topoisomerase I (Yersinia pestis CO92). Y. pestis Topo-I cleavage product accumulation. activity, % at 10 µM. 0.064% of 360,000 active. AID 504884, 2011; in the data active = activity above about 50%, passing the limit was not always enough
The depositor's hits bear a star; . = no result given.

SMILES | FadD28 FP inh | UGM FP inh | RecA splice inh | Rv3671c protease | Mtb BioA inh | Y pestis TopoI
CSc1nc(-c2ccco2)nn1C(=O)c1cccs1 | 0 | 4 | 32* | 6 | -1 | 3
COc1cc(NS(=O)(=O)c2ccc(C)cc2)c2ncccc2c1 | -7 | 0 | 12 | -8 | . | 20
CC1=NN(c2cccc(Cl)c2)C(=O)C1 | 1 | 1 | 94* | -182 | 0 | -15
CCOc1ccc(-c2[nH]nc3c2C(c2ccc4c(c2)OCO4)C(C#N)=C(N)O3)cc1OC (centres undefined) | -5 | 0 | 60* | -9 | 0 | 6
O=C(CSc1ccc(-c2nc3ccccc3[nH]2)cn1)Nc1ccc(S(=O)(=O)NC2CC2)cc1 | 33* | 1 | -11 | -258 | -4 | -4
Nc1ccc(S(=O)(=O)c2cc(O)c3ccccc3c2O)cc1 | 9.5* | . | . | . | . | -16
CCCCCCCCNS(=O)(=O)CCNCc1ccccc1OC | -1 | . | . | . | 0 | 53*
CCOc1cccc(C(c2c(C)n(C)n(-c3ccccc3)c2=O)c2c(C)n(C)n(-c3ccccc3)c2=O)c1OC | -3 | 0 | -1 | -8 | 1 | 6
CCN1/C(=C2\SC(=S)N(Cc3ccccc3)C2=O)Sc2ccccc21 | 0 | -2 | 0 | 2 | . | -6
CO[C@H]1CN(C)C(=O)c2ccc(NC(=O)NC(C)C)cc2OC[C@@H](C)N(Cc2cocn2)C[C@H]1C | . | . | . | . | -2 | .
O=C1CC(=Nc2ccc([N+](=O)[O-])cc2)NN1c1c(Cl)cc(Cl)cc1Cl | 15* | . | . | . | -1 | -11
O=C(CC1CC1)Nc1ccc2c(c1)[C@H]1C[C@@H](CC(=O)NC3CCCCC3)O[C@@H](CO)[C@H]1O2 | . | . | . | . | 0 | .
COc1ccccc1-c1noc(CCCC(=O)N2CCOCC2)n1 | 1 | 3 | -3 | -6 | -4 | -5
O=C1NC(=O)N(Cc2ccccc2)C(=O)/C1=C\c1ccco1 | 28* | 1 | 0 | -19 | . | -5
CCS(=O)(=O)C1=NN2C(=N)/C(=C\c3ccc(OC(=O)c4ccco4)cc3)C(=O)N=C2S1 | -1 | 0 | 33* | 1 | 1 | 6
Cc1cccc(NC(=O)Cn2c(=O)oc3ccccc32)c1 | 35* | 0 | -2 | 7 | 0 | 2
C[C@H](CO)N1C[C@H](C)[C@H](CN(C)S(=O)(=O)c2ccccc2)Oc2c(NC(=O)C3CCCCC3)cccc2C1=O | . | . | . | . | -2 | .
Cc1c(N=C2C=C(Br)C(=O)C(Br)=C2)c(=O)n(-c2ccccc2)n1C | -2 | . | . | . | . | 3
CSc1ccc(CN(C)C(=O)c2cc3ccccc3o2)cc1 | . | 0 | 9 | -17 | 3 | 54*
C[C@@H]1CN([C@@H](C)CO)C(=O)c2cccc(NC(=O)Nc3ccc4c(c3)OCO4)c2O[C@@H]1CN(C)S(=O)(=O)c1cn(C)cn1 | . | . | . | . | 1 | .
C[C@@H]1CN([C@@H](C)CO)C(=O)c2cccc(N(C)C)c2O[C@@H]1CN(C)Cc1ccc(-c2ccccc2)cc1 | . | . | . | . | 3 | .
O=C1NC(=S)SC1=Cc1ccc(N(CCCl)CCCl)cc1 | 14* | . | . | . | -17 | 15
O=S(=O)(c1ccc(Cl)cc1)c1snnc1-c1ccccc1 | 1 | -1 | 81* | -4 | 0 | 3
CCOc1ccccc1N1CCN(C2=C(NS(=O)(=O)c3cccs3)C(=O)c3ccccc3C2=O)CC1 | 14* | 2 | 18 | -3 | -3 | 3
CC(=O)c1c(C)oc2ccc(N(C(=O)c3ccncc3)S(=O)(=O)c3ccccc3)cc12 | -2 | 2 | 0 | -3 | 0 | 19
COc1ccc(NC(=O)CSc2ccc([N+](=O)[O-])cc2)cc1S(=O)(=O)N1CCOCC1 | 12* | . | . | 0 | . | -2
COc1ccc(-c2cc(C#N)nc(Oc3ccc(Cl)cc3)n2)cc1 | 0 | 0 | 1 | 5 | . | 16
CC(=O)OCn1ncc(N2CCOCC2)c(Br)c1=O | -1 | 0 | 0 | -2 | -2 | -1
